Results on eleven molecules are retold here after ChEMBL document CHEMBL3988442, “University of Dundee, Small-Polar-MMV Screening Library” (2021).

For some assays here: Entries with a potency or affinity are not part of this list.

Common to all, as to parameters: scale not given: direction of the effect not stated beside the values
In assay [1] the target is Protein translocase subunit SecA (Escherichia coli (strain K12)) (UniProt P10408). The assay is described as follows: Assay to Identify E. coli SecA ATPase Inhibitors. To be noted: 30 µM. The assay is classed as functional.
Chain of Protein translocase subunit SecA (Escherichia coli (strain K12)) (P10408 whole entry): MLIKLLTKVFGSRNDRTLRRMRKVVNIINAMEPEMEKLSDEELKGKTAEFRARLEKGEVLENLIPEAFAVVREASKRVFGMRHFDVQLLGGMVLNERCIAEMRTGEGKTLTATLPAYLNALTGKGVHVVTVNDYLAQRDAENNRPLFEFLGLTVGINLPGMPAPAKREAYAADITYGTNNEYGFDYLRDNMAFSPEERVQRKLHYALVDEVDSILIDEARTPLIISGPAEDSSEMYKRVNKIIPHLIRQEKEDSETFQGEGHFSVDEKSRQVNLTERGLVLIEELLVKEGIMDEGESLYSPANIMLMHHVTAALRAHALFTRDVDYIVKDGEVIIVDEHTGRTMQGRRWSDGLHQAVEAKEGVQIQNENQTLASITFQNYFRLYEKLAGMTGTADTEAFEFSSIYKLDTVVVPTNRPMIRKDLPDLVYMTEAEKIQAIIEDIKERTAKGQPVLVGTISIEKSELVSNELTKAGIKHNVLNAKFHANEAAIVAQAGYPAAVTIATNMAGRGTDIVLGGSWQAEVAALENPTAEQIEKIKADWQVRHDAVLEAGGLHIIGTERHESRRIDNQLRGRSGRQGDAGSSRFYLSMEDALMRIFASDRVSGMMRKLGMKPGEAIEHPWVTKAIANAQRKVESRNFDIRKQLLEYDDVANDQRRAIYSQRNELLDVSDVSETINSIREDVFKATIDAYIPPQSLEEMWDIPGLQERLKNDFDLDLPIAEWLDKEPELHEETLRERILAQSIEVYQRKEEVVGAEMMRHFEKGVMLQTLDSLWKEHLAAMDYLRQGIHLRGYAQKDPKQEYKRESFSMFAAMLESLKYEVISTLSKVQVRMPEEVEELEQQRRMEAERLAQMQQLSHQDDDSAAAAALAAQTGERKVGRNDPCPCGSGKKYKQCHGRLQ
In assay [2] the target is T1, Ubiquitin-activating enzyme e1, putative (Leishmania donovani (strain BPK282A1)) (UniProt E9BSI1).
T1 sequence (whole entry): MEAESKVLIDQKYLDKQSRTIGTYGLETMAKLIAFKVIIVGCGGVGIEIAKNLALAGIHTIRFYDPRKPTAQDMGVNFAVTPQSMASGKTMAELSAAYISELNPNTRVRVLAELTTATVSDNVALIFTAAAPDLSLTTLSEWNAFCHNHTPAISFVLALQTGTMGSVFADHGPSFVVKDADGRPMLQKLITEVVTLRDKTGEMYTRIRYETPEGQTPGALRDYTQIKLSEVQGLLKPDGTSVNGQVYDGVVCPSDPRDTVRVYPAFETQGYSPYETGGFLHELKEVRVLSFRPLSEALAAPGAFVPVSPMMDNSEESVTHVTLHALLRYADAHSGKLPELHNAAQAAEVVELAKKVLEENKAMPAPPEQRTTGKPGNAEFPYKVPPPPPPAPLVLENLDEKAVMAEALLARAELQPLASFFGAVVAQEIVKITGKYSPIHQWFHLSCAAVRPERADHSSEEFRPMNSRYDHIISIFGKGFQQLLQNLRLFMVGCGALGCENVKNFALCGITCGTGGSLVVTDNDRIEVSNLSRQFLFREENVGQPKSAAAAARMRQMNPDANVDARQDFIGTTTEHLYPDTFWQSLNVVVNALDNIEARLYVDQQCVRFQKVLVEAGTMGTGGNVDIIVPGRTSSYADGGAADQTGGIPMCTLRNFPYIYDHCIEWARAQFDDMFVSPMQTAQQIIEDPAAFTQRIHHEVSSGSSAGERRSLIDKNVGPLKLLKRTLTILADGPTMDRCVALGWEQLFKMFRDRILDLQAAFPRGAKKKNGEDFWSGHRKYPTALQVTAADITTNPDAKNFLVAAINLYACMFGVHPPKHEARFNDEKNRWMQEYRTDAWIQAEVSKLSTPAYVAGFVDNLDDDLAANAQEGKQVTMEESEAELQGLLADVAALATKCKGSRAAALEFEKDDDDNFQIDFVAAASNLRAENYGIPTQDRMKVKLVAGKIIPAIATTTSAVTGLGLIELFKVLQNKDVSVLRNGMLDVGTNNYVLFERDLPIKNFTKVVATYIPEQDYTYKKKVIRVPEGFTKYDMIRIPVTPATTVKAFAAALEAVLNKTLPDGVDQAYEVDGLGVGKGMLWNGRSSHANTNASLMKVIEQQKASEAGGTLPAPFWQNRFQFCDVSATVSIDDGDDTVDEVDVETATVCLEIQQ
The assay is described as follows: Leishmania donovani Ubiquitin Activating Enzyme (LdE1). In kind it is functional. The note with it: 30 µM.

Assay [3] addresses Sialic acid-binding Ig-like lectin 9 (Homo sapiens) (UniProt Q9Y336). The assay can be described thus: Hs-Siglec9 ALPHAscreen SOP 20170721. The note with it: 10 µM. On the technique in general: Alpha assays give light when donor and acceptor beads are brought close together.
Assay [4] deals with Trypanosoma cruzi. The assay can be described thus: Trypanosoma cruzi phosphomannomutase and mannose-1-phosphate guanylyltransferase assay. In kind it is functional. To be noted: 10 µM.
Assay [5] deals with T2, Arginase-2, mitochondrial (Homo sapiens) (UniProt P78540).
T2 sequence (whole entry): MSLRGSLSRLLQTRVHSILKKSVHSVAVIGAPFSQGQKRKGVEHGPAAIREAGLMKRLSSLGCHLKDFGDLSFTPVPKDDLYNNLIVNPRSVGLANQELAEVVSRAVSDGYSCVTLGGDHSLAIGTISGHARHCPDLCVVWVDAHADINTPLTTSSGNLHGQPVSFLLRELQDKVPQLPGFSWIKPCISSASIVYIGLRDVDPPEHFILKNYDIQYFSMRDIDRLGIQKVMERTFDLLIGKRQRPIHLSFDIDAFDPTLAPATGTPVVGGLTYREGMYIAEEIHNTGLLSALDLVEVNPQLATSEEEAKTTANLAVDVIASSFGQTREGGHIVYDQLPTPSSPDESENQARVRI
The assay can be described thus: in vitro enzyme assay to detect the production of urea directly proportional to the activity of Arginase II. Further: in the data most compounds retested in dose-response had high values. In kind it is functional. The note with it: 33.3 µM.

The target of assay [6] is T3, Proteasome subunit beta (Trypanosoma cruzi) (UniProt O96673).
T3 sequence (whole entry): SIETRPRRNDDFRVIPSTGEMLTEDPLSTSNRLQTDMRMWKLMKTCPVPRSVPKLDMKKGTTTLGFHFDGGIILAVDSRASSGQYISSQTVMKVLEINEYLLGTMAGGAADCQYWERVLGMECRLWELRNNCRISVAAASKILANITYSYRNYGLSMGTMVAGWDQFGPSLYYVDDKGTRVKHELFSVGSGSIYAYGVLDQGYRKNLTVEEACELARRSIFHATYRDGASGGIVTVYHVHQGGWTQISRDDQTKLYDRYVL
The assay is described as follows: Trypanosoma cruzi proteasome chymotrypsin-like activity (TcProtChymo) assay. Further: in the data most compounds retested in dose-response had high values. The assay is classed as functional. The note with it: 9.37 µM.

For assay [7], the species on record is Homo sapiens. The assay is described as follows: To identify inhibition of the IFN signalling (Jak-Stat) pathway via expression of an eGFP reporter gene under the control of an IFN-stimulated response element (ISRE) containing MxA promoter. In kind it is functional. To be noted: 30 µM. A general note: A reporter such as luciferase makes a cellular process visible.

In assay [8] the target is T4, Tyrosyl-tRNA synthetase, putative (Trypanosoma cruzi (strain CL Brener)) (UniProt Q4DSP6).
T4 sequence (whole entry): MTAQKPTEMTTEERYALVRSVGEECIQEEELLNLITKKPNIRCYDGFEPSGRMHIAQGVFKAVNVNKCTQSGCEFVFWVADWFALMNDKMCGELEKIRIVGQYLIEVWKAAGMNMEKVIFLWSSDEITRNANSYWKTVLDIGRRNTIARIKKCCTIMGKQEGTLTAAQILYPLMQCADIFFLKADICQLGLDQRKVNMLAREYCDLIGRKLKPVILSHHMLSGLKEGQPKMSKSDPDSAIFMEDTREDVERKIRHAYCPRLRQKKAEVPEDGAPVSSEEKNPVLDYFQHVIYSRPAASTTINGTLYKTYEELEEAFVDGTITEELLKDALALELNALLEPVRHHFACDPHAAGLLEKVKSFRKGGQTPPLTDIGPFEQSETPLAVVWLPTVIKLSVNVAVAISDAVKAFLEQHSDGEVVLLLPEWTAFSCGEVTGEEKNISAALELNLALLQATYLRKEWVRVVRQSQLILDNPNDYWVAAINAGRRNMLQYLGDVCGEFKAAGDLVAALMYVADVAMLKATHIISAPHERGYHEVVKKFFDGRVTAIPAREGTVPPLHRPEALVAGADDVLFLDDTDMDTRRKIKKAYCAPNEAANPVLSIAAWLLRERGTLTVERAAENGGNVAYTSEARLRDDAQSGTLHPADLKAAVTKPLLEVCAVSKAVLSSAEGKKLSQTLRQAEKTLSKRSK
The assay is described as follows: Trypanosoma cruzi tyrosyl tRNA synthetase (TcYRS) _High Tyrosine SOP. Further: in the data most compounds retested in dose-response had high values. The assay is classed as functional. To be noted: 30 µM.

The target of assay [9] is T4, Tyrosyl-tRNA synthetase, putative (Trypanosoma cruzi (strain CL Brener)). The assay can be described thus: Trypanosoma cruzi tyrosyl tRNA synthetase (TcYRS) SOP. The assay is classed as functional. The note with it: 30 µM.
Assay [10] concerns the target Chromo domain-containing protein 1 (Saccharomyces cerevisiae (strain ATCC 204508 / S288c) (Baker's yeast)) (UniProt P32657). The assay is described as follows: ScCHD-1 Enzyme Inhibition Assay. Further: in the data most compounds retested in dose-response had high values. The assay is classed as functional. The note with it: 30 µM.

Chain of Sialic acid-binding Ig-like lectin 9 (Homo sapiens) (Q9Y336 whole entry): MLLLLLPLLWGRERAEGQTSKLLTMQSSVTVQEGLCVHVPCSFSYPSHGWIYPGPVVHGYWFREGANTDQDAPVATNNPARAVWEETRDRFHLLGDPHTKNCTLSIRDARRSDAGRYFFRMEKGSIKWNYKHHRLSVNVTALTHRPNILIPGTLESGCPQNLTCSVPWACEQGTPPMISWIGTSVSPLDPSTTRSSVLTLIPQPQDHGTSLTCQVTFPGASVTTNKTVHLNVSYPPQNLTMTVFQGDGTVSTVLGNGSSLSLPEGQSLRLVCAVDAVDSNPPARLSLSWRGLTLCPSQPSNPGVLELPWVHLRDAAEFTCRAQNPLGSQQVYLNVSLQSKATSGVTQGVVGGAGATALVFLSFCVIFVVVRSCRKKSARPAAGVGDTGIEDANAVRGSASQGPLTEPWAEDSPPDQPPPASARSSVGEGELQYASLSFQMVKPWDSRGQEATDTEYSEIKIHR
Chain of Chromo domain-containing protein 1 (Saccharomyces cerevisiae (strain ATCC 204508 / S288c) (Baker's yeast)) (P32657 whole entry, the tested form may be a part): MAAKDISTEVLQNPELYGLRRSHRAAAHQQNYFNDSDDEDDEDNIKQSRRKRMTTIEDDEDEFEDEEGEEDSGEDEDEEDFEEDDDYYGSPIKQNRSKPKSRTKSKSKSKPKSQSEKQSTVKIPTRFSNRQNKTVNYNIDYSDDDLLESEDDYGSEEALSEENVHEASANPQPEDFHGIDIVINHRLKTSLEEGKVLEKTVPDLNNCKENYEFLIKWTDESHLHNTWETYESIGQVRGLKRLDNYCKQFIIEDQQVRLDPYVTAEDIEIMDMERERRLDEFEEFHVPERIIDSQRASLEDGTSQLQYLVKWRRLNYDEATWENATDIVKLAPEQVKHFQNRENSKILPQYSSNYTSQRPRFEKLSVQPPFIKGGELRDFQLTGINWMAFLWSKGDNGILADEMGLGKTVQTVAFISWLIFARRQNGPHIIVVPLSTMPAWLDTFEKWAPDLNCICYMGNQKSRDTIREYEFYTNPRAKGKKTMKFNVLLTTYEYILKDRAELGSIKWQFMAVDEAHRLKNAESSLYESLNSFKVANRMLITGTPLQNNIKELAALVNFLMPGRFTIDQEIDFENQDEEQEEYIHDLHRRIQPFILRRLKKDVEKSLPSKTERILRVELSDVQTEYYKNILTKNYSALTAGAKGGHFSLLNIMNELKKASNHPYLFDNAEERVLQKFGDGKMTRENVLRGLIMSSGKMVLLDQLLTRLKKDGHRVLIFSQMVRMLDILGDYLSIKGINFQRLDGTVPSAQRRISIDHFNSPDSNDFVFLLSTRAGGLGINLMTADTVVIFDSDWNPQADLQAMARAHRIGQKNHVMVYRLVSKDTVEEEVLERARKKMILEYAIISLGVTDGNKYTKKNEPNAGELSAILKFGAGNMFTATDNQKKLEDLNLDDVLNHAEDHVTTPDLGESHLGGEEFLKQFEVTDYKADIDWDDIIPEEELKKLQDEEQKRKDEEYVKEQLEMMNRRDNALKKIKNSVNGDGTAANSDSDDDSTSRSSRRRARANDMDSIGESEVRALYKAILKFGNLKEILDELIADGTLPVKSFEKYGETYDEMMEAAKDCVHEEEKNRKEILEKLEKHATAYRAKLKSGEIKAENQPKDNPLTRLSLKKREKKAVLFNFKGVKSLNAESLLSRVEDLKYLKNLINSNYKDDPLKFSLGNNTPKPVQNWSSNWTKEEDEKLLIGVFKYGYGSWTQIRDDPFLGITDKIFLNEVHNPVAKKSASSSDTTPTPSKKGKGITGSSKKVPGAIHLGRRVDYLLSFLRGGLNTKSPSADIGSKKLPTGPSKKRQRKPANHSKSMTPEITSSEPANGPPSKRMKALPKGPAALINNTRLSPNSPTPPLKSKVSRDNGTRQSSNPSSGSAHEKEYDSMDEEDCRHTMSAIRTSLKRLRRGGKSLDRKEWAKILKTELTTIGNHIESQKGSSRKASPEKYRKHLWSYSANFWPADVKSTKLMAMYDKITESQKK

Consider `Cc1cnc(CN(C)C2CCN(Cc3nc4ccccc4n3C)C2)o1` (stereo not given), for which the Percent Effect is -2.3% in [1]; 16% in assay [2]; -6.81% in assay [3]; 3.21% in assay [4]; -4.43% in [5]; 22.6% in [6]. Further, the Percent Effect is -0.979% in [7], 14.2% in assay [8], 17.9% in assay [9] and -12.5% in assay [10].

With `c1ccc(-n2ncc(CN3CCCC3Cn3cccn3)n2)cc1` (stereo not given), the Percent Effect in assay [1] is -6.8%; in assay [2] it was -13%; in assay [3] it was 24.4%; in [4] it was -2.61%; in assay [5], -0.205%; in [6] it was 5.44%. Moreover, the Percent Effect is 1.65% in [7], -1.96% in assay [8], -2.35% in [9] and 3.05% in assay [10].

As for `NCc1cn(-c2ccccc2C(=O)NCc2ccccc2)cn1`, the Percent Effect in assay [1] was -2.27%; in [2], 14.7%; in assay [3] it was 1.6%; in [4] it was -0.592%; in [5] it was 1.33%; in [6], 10.2%. For the same molecule, the Percent Effect in assay [7] is 26.2%; in assay [8] it was 6.35%; in assay [9], 15%; in assay [10] it was -23.1%.

Consider `COc1cccc(S(=O)(=O)N2CCC(O)(CN(C)C)C2)c1` (stereo not given), for which the Percent Effect was -2.81% in assay [1]; 4% in assay [2]; -1.76% in assay [3]; -3.35% in assay [4]; 4.42% in assay [5]; 9.2% in assay [6]. Further, the Percent Effect is -4% in assay [7], 1.06% in assay [8], 7.5% in [9] and -23.8% in [10].

On to `CNC(=O)CN1CCCC12CCN(C(=O)c1ccsc1)CC2`, for which the Percent Effect in [1] is -4.84%; in assay [2] it was 27.3%; in [3], 3.61%; in assay [4], 3.94%; in assay [5] it was -1.83%; in [6], 5.06%. Moreover, the Percent Effect in [7] is 1.81%; in [8], 6.76%; in [9] it was -92.5%; in assay [10] it was -11.2%.

For `Cc1ccc(S(=O)(=O)N2CCOc3ccccc32)cc1C(=O)O`, the Percent Effect in assay [1] is -0.902%; in assay [2], -5.13%; in assay [3] it was -13.7%; in assay [4], -1.03%; in assay [5], 1.23%; in assay [6] it was 11.5%. The Percent Effect in assay [7] was 1.07%; in [8] it was -7.18%; in [9] it was 6.02%; in [10] it was -6.35%.

As for `Cc1nc(C2CCCN2Cc2ncc(C(C)C)o2)no1` (stereo not given), the Percent Effect in [1] is -0.503%; in [2] it was 2.67%; in assay [3] it was -1.37%; in [4], -0.803%; in assay [5] it was -0.444%; in assay [6] it was 1.44%. In addition, the Percent Effect in assay [7] is 13.4%; in [8], -1.58%; in [9], -5.13%; in assay [10], -7.52%.

Take `Cc1cnc(CN(C)C2CCN(CCc3cnn(C)c3)C2)o1` (stereo not given): the Percent Effect in assay [1] was -3.84%; in assay [2], 0%; in assay [3], 0.368%; in assay [4], -1%; in [5], 2.66%; in assay [6], 3.65%. Also, the Percent Effect was 2.79% in assay [7], 4.74% in assay [8], 5.13% in assay [9] and -8.2% in assay [10].

As to `CCC1=N[C@@]2(CC[C@@H]3CN(C(=O)NCc4ccccc4)C[C@@H]32)C(=O)N1`, the Percent Effect in assay [1] is -4.85%; in [2] it was 3.9%; in assay [3], -3.04%; in assay [4], 1.66%; in assay [5], -4.86%; in assay [6], 4.33%. The Percent Effect in assay [7] was -16.6%; in assay [8], 5.79%; in assay [9], 5.13%; in assay [10] it was -0.556%.

For `Cc1n[nH]c(=O)c2c(NC(=O)CN3CCC(O)CC3)oc(C)c12`, the Percent Effect in [1] is -1.08%; in [2], 10.3%; in assay [3], -12.1%; in [4], -8.17%; in [5], 0.41%; in [6], 19.4%. In addition, the Percent Effect in [7] was 21.8%; in assay [8], 4.31%; in assay [9], 10.8%; in [10], -5.11%.

In the case of `COc1ccc(-n2ncc(C(=O)NCC3COC(C)(C)O3)c2N)cc1` (stereo not given), the Percent Effect is 97.8% in assay [1]; 14.7% in [2]; -6.21% in [3]; -0.592% in assay [4]; 1.33% in [5]; 14.8% in [6]. For the same molecule, the Percent Effect is 15.7% in assay [7], 1.06% in [8], 5% in assay [9] and -19.9% in assay [10].
